The source of these data is PubChem BioAssay (EPA / NIEHS).

Records with an inconclusive call do not appear. Activity calls are given as the source filed them. The calls were made as follows, unless noted: active = hit-call score of the fitted dose curve at least 0.9, where 1 is the maximum; inactive = score below 0.9.

For experiment [1], the target named is Paired box protein Pax-6 (Homo sapiens) (UniProt P26367). The experiment can be described thus: ATG_Pax6_CIS: Attagene CIS-FACTORIAL HepG2 Assay for human Paired Box 6 (PAX6) (AID 2282956). The note with it: HepG2 CIS-FACTORIAL PAX6 reporter transcription, RNA readout; actives raise or lower the signal. The method, boiled down:
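Transient MRTU transfection of HepG2 → compound exposure 24 h → TriZol RNA, oligo(dT) RT → PCR, 6-FAM primer extension, HpaI cut → capillary electrophoresis; activity fitted both directions against DMSO.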

A short description of experiment [2]: ATG_PXRE_CIS: Attagene CIS-FACTORIAL HepG2 Assay for human Pregnane X Receptor Element (PXRE) (AID 2282957). The note with it: HepG2 Attagene CIS-FACTORIAL PXRE reporter, mRNA; actives raise or lower the signal. The method, boiled down: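 Cells: HepG2, transiently transfected reporter units under cis promoter control. Exposure: 24 h. Detection: reporter mRNA via RT-PCR/CE fluorescence; bidirectional fitting, DMSO-referenced.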

Experiment [3] is described as follows: ATG_PPRE_CIS: Attagene CIS-FACTORIAL HepG2 Assay for human Peroxisome Proliferator-activated Response Element (PPRE) (AID 2282958). Conditions: HepG2 PPRE cis-element reporter, Attagene transcription factor profiling; actives raise or lower the signal. The essentials: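 Transcript-level reporter induction in transfected HepG2 cells after 24 h chemical exposure, quantified by fluorescence from RT-PCR products separated by capillary electrophoresis.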

The nature of experiment [4]: ATG_RORE_CIS: Attagene CIS-FACTORIAL HepG2 Assay for human RAR-related Orphan Receptor Element (RORE) (AID 2282959). The note with it: HepG2 Attagene cis-factorial RORE reporter, mRNA; actives raise or lower the signal. The essentials:
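Multiplexed reporter assay measuring mRNA induction from a cis promoter element in transiently transfected HepG2 cells after 24 h treatment. Detection via RT-PCR and capillary electrophoresis fluorescence; DMSO serves as baseline.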

Experiment [5] in a line: ATG_Sox_CIS: Attagene CIS-FACTORIAL HepG2 Assay for human SRY-box transcription factor (SOX) (AID 2282960). The note with it: HepG2 Attagene cis-factorial SOX reporter, mRNA; actives raise or lower the signal. The method, boiled down: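 Cells were transfected with reporter constructs under cis-regulatory promoters, then exposed to chemicals for 24 h. Reporter transcripts were quantified by fluorescence after RT-PCR and capillary electrophoresis; activity was fitted in both directions against DMSO.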

Experiment [6] addresses Transcription factor Sp1 (Homo sapiens) (UniProt P08047). Briefly: ATG_Sp1_CIS: Attagene CIS-FACTORIAL HepG2 Assay for human Specificity Protein 1 (Sp1) (AID 2282961). The note with it: HepG2 Sp1 cis-reporter transcription, actives raise or lower the signal. The essentials: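 Measures mRNA induction of an Sp1-linked reporter in HepG2 cells 24 h post-dosing. Multiplexed reporters read by RT-PCR and capillary electrophoresis; DMSO serves as negative control and baseline.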

Experiment [7] is described as follows: ATG_SREBP_CIS: Attagene CIS-FACTORIAL HepG2 Assay for human Sterol Regulatory Element Binding (SREBP) (AID 2282962). Conditions: HepG2 Attagene cis-factorial SREBP reporter, mRNA; actives raise or lower the signal. The essentials:
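Transfected HepG2 (cis-regulated reporter library, endogenous TFs) → compound 24 h → total RNA → oligo(dT) RT → reporter-specific PCR → FAM primer extension, HpaI cut → CE fluorescence. Fit bidirectional vs DMSO.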

The target of experiment [8] is Signal transducer and activator of transcription 3 (Homo sapiens) (UniProt P40763). Briefly: ATG_STAT3_CIS: Attagene CIS-FACTORIAL HepG2 Assay for human Signal Transducer and Activator of Transcription 3 (STAT3) (AID 2282963). The note with it: HepG2, Attagene cis-factorial STAT3 reporter transcription; actives raise or lower the signal. The method, boiled down:
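After a 24 h compound incubation, total RNA from MRTU-transfected HepG2 cells was converted to cDNA and reporter sequences PCR-amplified, labelled and profiled by capillary electrophoresis. Gain and loss of signal were referenced to DMSO.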

A short description of experiment [9]: ATG_TA_CIS: Attagene CIS-FACTORIAL HepG2 Assay for human TA Basal Promoter (AID 2282964). The note with it: HepG2 Attagene CIS-factorial TA basal promoter reporter; actives raise or lower the signal. The method, boiled down: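 Cis-factorial format in HepG2: reporters report endogenous factors, not chimeric Gal4 fusions. After 24 h treatment, reporter transcripts were measured by RT-PCR-capillary electrophoresis fluorescence, analysed bidirectionally versus DMSO.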

Experiment [10] can be described thus: ATG_TCF_b_cat_CIS: Attagene CIS-FACTORIAL HepG2 Assay for human T-Cell-Factor with beta-catenin (TCF/b-cat) (AID 2282965). Conditions: HepG2 TCF/beta-catenin cis-reporter transcription, actives raise or lower the signal. The essentials: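 Endogenous transcription factor activity is captured through cis-promoter reporter constructs transiently introduced into human HepG2 liver cells. Induced reporter mRNA is measured after 24 h and fitted bidirectionally relative to DMSO.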

A short description of experiment [11]: ATG_TAL_CIS: Attagene CIS-FACTORIAL HepG2 Assay for human TAL Basal Promoter (AID 2282966).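 Also: background control endpoint measuring basal TAL promoter reporter mRNA not a specific factor.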 Conditions: HepG2 Attagene cis-factorial TAL promoter reporter; actives raise or lower the signal. The essentials:
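RT-PCR plus capillary electrophoresis quantifies reporter mRNA induction in transiently transfected HepG2 cells after 24 h chemical treatment. DMSO serves as negative control and baseline for bidirectional fitting.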

A short description of experiment [12]: ATG_TGFb_CIS: Attagene CIS-FACTORIAL HepG2 Assay for human Transforming Growth Factor (TGF) (AID 2282967). Conditions: HepG2 Attagene CIS TGFb reporter, mRNA transcription; actives raise or lower the signal. The essentials: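 Multiplexed cis-reporter HepG2 system, 24 h treatment; mRNA induction read by fluorescence after RT-PCR and CE; DMSO negative control, bidirectional curve fitting.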

Experiment [13] can be described thus: ATG_VDRE_CIS: Attagene CIS-FACTORIAL HepG2 Assay for human Vitamin D Receptor Element (VDRE) (AID 2282968). Conditions: HepG2 VDRE cis-reporter transcription, actives raise or lower the signal. The method, boiled down:
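In transiently transfected HepG2 liver cells, gain or loss of reporter mRNA after 24 h exposure is scored relative to DMSO, using fluorescence detection by capillary electrophoresis of RT-PCR products.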

For experiment [14], the target named is Nuclear receptor subfamily 1 group I member 3 (Homo sapiens) (UniProt Q14994). Briefly: ATG_CAR_TRANS: Attagene TRANS-FACTORIAL HepG2 Assay for human Constitutive Androstane Receptor (CAR) (AID 2282969; active = hit-call score of the fitted dose curve at least 0.9, where 1 is the maximum;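 also: activators raise reporter mRNA above DMSO so AC50 marks induction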). Conditions: HepG2 Attagene TRANS-FACTORIAL CAR reporter. The essentials:
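Readout is reporter mRNA induction, quantified by fluorescent primer extension and capillary electrophoresis after RT-PCR. Cells were HepG2 transiently carrying chimeric NR-Gal4 constructs with GAL4-UAS reporters, treated for 24 h; activity scored upward from DMSO.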

The target in experiment [15] is Estrogen receptor (Homo sapiens) (UniProt P03372). Briefly: ATG_ERa_TRANS: Attagene TRANS-FACTORIAL HepG2 Assay for human Estrogen Receptor alpha (ERa) (AID 2282970; active = hit-call score of the fitted dose curve at least 0.9, where 1 is the maximum). Conditions: HepG2 Attagene TRANS ERa GAL4 reporter, mRNA. The essentials:
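Cells: HepG2, transiently transfected. Construct: GAL4-UAS reporter units regulated by exogenous NR-Gal4 chimeras. Time: 24 h. Detection: reporter mRNA by RT-PCR, capillary electrophoresis, fluorescence. Baseline: DMSO, upward fitting.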

In experiment [16] the target is X-box-binding protein 1 (Homo sapiens) (UniProt P17861). Briefly: ATG_Xbp1_CIS: Attagene CIS-FACTORIAL HepG2 Assay for human X-box Binding Protein 1 (XBP1) (AID 2282972). Conditions: HepG2 XBP1 cis-element reporter, Attagene multiplex; actives raise or lower the signal. The method, boiled down: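 HepG2, transient MRTU transfection (cis-promoter driven), 24 h compound exposure. Total RNA → oligo(dT) RT → PCR → 6-FAM labeling → HpaI cut → CE. Bidirectional fit vs DMSO.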

Experiment [17] in a line: ATG_GAL4_TRANS: Attagene TRANS-FACTORIAL HepG2 Assay for GAL4 (Internal Marker) (AID 2282976; active = hit-call score of the fitted dose curve at least 0.9, where 1 is the maximum). Conditions: HepG2 Attagene TRANS GAL4 internal marker reporter. The essentials: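 In transfected human HepG2 liver cells dosed 24 h, GAL4 reporter mRNA serves as a baseline marker. Detection by RT-PCR with fluorescent capillary electrophoresis, activity fitted upward relative to DMSO.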

The nature of experiment [18]: ATG_M_19_TRANS: Attagene TRANS-FACTORIAL HepG2 Assay for M19 Transcription Factor (Internal Marker) (AID 2282974; active = hit-call score of the fitted dose curve at least 0.9, where 1 is the maximum). Conditions: HepG2 Attagene TRANS-FACTORIAL M19 internal marker reporter. The essentials:
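After transfection of HepG2 with GAL4-UAS-driven reporter constructs, cells are dosed for 24 h. Total RNA is reverse-transcribed, reporter sequences PCR-amplified and labelled, then HpaI-digested and sized by capillary electrophoresis.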

The target in experiment [19] is Steroid hormone receptor ERR1 (Homo sapiens) (UniProt P11474). Briefly: ATG_ERRa_TRANS: Attagene TRANS-FACTORIAL HepG2 Assay for human Estrogen-Related Receptor alpha (ERRa) (AID 2282971; active = hit-call score of the fitted dose curve at least 0.9, where 1 is the maximum). The note with it: HepG2 Attagene TRANS reporter, ERRa transactivation. The method, boiled down:
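Reporter transcripts from ERRa-Gal4 chimera activity measured in transiently transfected human HepG2 cells 24 hours after dosing, using RT-PCR with 6-FAM primer extension, HpaI digestion and capillary electrophoresis; DMSO is baseline.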

Experiment [20] addresses Estrogen-related receptor gamma (Homo sapiens) (UniProt P62508). The experiment can be described thus: ATG_ERRg_TRANS: Attagene TRANS-FACTORIAL HepG2 Assay for human Estrogen-Related Receptor gamma (ERRg) (AID 2282977; active = hit-call score of the fitted dose curve at least 0.9, where 1 is the maximum;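 also: hits increase reporter signal over DMSO so potencies reflect activators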). The note with it: HepG2 Attagene TRANS reporter, ERRg transactivation. The method, boiled down:
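Transient HepG2 transfectants, 24 h compound exposure, GAL4-UAS reporter mRNA by RT-PCR/6-FAM labelling/capillary electrophoresis; positive direction vs DMSO.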

Signal transducer and activator of transcription 3 (Homo sapiens), sequence (P40763 whole entry, looked up): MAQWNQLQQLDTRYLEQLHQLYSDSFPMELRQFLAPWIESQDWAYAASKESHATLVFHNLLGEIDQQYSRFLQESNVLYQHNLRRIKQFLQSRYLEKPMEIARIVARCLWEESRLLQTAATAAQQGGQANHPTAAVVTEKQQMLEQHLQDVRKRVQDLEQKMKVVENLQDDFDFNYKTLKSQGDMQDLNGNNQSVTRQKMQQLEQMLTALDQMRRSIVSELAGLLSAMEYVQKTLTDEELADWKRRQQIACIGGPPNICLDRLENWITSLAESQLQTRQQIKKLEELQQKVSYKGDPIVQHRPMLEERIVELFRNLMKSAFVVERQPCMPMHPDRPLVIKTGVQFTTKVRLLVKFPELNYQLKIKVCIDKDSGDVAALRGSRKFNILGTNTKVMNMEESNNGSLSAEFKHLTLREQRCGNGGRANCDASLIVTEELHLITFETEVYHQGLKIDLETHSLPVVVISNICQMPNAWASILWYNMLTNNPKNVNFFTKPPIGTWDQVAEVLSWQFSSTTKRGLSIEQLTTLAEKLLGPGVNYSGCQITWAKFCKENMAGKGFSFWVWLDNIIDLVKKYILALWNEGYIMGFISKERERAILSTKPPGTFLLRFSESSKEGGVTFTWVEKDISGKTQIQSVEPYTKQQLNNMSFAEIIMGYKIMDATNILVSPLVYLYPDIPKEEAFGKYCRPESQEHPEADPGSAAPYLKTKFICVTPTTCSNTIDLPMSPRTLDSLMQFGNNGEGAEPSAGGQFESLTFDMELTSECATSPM
Estrogen receptor (Homo sapiens), sequence (P03372 whole entry, looked up, the tested form may be a part): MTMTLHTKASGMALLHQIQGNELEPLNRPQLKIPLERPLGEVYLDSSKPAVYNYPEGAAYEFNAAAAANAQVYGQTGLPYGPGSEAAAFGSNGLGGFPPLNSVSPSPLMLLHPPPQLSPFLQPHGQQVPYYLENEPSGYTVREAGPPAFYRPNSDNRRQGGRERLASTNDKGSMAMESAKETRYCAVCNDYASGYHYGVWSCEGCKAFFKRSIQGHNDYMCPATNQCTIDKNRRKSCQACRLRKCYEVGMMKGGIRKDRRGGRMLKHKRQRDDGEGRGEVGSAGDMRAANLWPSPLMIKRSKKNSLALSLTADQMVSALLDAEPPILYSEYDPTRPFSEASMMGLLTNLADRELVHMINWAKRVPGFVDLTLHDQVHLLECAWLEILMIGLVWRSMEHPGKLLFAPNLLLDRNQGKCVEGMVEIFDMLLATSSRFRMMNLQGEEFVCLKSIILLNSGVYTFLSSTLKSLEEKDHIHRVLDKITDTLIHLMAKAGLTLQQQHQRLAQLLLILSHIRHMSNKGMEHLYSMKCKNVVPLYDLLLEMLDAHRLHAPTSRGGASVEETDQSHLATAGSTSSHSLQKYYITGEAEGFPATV
Nuclear receptor subfamily 1 group I member 3 (Homo sapiens), sequence (Q14994 whole entry, looked up, the tested form may be a part): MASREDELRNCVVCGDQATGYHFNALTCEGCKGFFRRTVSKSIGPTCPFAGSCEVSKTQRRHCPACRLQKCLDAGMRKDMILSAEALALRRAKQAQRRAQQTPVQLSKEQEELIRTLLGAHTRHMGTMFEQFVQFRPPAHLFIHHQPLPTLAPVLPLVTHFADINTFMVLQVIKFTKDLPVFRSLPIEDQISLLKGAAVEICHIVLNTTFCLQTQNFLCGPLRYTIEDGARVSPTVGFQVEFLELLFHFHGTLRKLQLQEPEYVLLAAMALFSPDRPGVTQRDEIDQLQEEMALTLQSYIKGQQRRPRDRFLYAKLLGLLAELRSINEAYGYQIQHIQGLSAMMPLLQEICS
X-box-binding protein 1 (Homo sapiens), sequence (P17861 whole entry, looked up): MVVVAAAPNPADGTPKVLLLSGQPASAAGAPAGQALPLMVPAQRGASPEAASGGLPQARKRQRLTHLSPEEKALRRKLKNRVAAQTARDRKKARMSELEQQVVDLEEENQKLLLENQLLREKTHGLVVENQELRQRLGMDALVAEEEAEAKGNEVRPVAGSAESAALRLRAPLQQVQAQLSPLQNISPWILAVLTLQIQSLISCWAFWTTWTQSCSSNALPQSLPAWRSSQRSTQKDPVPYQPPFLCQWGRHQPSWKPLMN
Paired box protein Pax-6 (Homo sapiens), sequence (P26367 whole entry, looked up): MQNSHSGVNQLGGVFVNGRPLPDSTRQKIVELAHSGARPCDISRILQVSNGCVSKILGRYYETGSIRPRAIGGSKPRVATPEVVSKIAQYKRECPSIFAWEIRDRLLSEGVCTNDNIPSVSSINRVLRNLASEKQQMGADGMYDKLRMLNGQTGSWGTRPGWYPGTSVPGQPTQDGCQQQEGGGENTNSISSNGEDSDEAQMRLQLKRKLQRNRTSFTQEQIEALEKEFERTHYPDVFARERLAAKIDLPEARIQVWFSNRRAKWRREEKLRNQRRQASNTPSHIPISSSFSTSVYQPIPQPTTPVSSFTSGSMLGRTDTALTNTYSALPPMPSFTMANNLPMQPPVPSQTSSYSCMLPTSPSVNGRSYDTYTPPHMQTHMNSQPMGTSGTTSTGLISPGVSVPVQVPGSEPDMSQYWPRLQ
Transcription factor Sp1 (Homo sapiens), sequence (P08047 whole entry, looked up): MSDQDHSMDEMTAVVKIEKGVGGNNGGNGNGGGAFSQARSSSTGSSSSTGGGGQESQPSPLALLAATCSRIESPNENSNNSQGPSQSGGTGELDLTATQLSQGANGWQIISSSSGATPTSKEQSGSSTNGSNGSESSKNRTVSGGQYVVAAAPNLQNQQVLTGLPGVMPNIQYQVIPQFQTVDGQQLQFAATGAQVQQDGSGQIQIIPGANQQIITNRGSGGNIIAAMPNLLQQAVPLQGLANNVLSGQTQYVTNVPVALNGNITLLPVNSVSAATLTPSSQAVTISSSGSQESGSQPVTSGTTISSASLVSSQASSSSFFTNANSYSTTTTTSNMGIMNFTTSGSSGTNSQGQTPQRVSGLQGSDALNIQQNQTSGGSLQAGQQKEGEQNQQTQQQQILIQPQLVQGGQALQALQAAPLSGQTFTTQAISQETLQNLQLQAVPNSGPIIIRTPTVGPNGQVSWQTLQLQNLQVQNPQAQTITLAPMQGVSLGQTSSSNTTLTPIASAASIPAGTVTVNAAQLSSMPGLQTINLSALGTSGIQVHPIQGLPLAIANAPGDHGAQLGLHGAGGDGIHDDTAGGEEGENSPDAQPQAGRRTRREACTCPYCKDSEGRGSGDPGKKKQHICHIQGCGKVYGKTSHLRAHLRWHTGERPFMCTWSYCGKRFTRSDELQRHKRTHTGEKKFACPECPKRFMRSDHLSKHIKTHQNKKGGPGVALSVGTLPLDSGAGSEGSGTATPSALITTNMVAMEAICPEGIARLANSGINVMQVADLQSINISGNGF
Steroid hormone receptor ERR1 (Homo sapiens), sequence (P11474 whole entry, looked up, the tested form may be a part): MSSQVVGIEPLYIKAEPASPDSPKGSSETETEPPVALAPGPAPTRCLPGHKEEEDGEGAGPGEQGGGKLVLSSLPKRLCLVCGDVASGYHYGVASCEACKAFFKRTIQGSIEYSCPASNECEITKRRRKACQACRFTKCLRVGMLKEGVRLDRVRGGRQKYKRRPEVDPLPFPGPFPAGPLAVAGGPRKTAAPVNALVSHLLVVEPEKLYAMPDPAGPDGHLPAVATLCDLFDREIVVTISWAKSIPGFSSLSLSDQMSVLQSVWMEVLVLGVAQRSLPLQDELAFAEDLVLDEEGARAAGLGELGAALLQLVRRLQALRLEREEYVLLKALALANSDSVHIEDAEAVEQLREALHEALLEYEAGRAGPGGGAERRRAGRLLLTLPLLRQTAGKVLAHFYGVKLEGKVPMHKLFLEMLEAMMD
Estrogen-related receptor gamma (Homo sapiens), sequence (P62508 whole entry, looked up, the tested form may be a part): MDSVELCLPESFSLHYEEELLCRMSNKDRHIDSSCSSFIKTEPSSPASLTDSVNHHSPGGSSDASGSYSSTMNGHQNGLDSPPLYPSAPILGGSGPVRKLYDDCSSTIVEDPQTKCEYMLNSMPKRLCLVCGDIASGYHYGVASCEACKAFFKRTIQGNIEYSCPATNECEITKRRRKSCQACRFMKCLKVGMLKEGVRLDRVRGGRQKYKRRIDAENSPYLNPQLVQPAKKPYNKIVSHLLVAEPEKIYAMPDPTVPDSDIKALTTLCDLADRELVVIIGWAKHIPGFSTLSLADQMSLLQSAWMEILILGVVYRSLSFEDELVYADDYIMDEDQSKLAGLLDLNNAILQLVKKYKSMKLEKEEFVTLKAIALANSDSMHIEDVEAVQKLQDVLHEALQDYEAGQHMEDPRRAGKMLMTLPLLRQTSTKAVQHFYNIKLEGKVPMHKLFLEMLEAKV

One may read the AC50 as the midpoint of the concentration-response curve, whichever way the signal moves. With `Nc1ccc2cc3ccccc3cc2c1`, the result in [1], in experiment [3], in experiment [4], in [5], in [6] and in experiment [7] was inactive. Further, the outcome in experiment [8], in experiment [9], in experiment [10], in experiment [11], in experiment [12] and in experiment [13] was inactive. The outcome in experiment [14], in experiment [16] and in experiment [17] was inactive. Further, the AC50 in experiment [2] was 13.2 µM (active); in experiment [15], 6.94 µM (active).
Turning to `OCCNCc1ccccc1`, the molecule was called inactive in experiment [1], in experiment [2], in [3], in experiment [4], in experiment [5] and in experiment [6]. The outcome in [7], in experiment [8], in [9], in experiment [10], in experiment [11] and in experiment [12] was inactive. For the same molecule, the call in experiment [13], in experiment [14], in experiment [15], in [18] and in experiment [17] was inactive.
With `O=C1CCCN1CCO`, the molecule was classed as inactive in experiment [1], in experiment [2], in experiment [3], in experiment [4], in experiment [5] and in experiment [6]. Further, the outcome in experiment [7], in [8], in [9], in experiment [10], in experiment [11] and in experiment [12] was inactive. Further, the call in experiment [13], in experiment [14], in experiment [15] and in [18] was inactive.
Regarding `Cc1cc(C)c(C)c(O)c1`, the molecule was called inactive in experiment [1], in experiment [3], in experiment [4], in experiment [5], in experiment [6] and in experiment [7]. For the same molecule, the outcome in experiment [8], in [9], in experiment [10], in [11], in experiment [12] and in [13] was inactive. In addition, the result in experiment [14], in experiment [15], in experiment [19], in experiment [16], in [18] and in [17] was inactive. Moreover, the AC50 in experiment [2] is 42.3 µM (active).
On to `COCCCOCCCOC`, for which the result in [1], in experiment [2], in [3], in experiment [4], in [5] and in experiment [6] was inactive. In addition, the outcome in experiment [7], in experiment [8], in experiment [9], in [10], in experiment [11] and in experiment [12] was inactive. The result in experiment [13], in [19], in experiment [16] and in [18] was inactive.
In the case of `O=S(=O)(O)c1ccc2cc(O)c(S(=O)(=O)O)cc2c1`, the AC50 in experiment [1] is 151 µM (active); in experiment [10], 66.9 µM (active); in experiment [16], 172 µM (active). The molecule was called inactive in experiment [2], in experiment [3], in experiment [4], in experiment [5], in [6] and in experiment [7]. Besides, the molecule was classed as inactive in [8], in experiment [9], in [11], in experiment [12], in experiment [13] and in [18].
Turning to `CC(=O)C=CC1C(C)=CCC(C)C1(C)C` (stereo not drawn), the result in experiment [1], in experiment [3], in experiment [4], in experiment [5], in experiment [6] and in experiment [7] was inactive. The call in [8], in experiment [9], in experiment [10], in experiment [11], in [12] and in experiment [13] was inactive. For the same molecule, the outcome in experiment [14], in experiment [15], in [16], in experiment [17] and in [20] was inactive. Also, the AC50 in [2] is 0.972 µM (active).
